# Measured values: PubChem BioAssay (NCI)
# The panel holds about 79,000 compounds, 15% with a hit somewhere; the sample as a whole holds those more often. Values without a mark were called inactive. Calls of active or inactive are those of the source. Rule as the data show it: active = growth inhibition above about 70%; inactive = the rest.
# Experiments:
# [1] = NCI Yeast Anticancer Drug Screen. Data for the rad50 strain (AID 155);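 also: 0% = growth of vehicle-only cultures of the same strain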; conditions: S. cerevisiae rad50 strain growth inhibition; at 50.0 µM; active compounds read high
# Outline: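 Yeast carrying a defined DNA repair defect were exposed to test compounds, and growth was compared with vehicle-treated controls to give percent inhibition.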
# [2] = NCI Yeast Anticancer Drug Screen. Data for the mec2-1 strain (AID 157); conditions: S. cerevisiae mec2-1 strain, at 50.0 µM, active compounds read high
# Outline: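 Readout is yeast growth inhibition, normalised to vehicle-treated controls, in the mec2-1 strain exposed to compound.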
# [3] = NCI Yeast Anticancer Drug Screen. Data for the sgs1 mgt1 strain (AID 161);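 also: 0% = growth of cultures given vehicle only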; conditions: S. cerevisiae sgs1 mgt1 strain, at 50.0 µM, active compounds read high
# Outline: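 Growth of a repair-deficient yeast mutant was monitored after compound treatment and expressed as inhibition relative to vehicle-treated cultures.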
# [4] = NCI Yeast Anticancer Drug Screen. Data for the cln2 rad14 strain (AID 165);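 also: 0% = growth equal to vehicle treated cultures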; conditions: S. cerevisiae cln2 rad14 strain, at 50.0 µM, active compounds read high
# Outline: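 Relative to vehicle controls, growth inhibition of compound-treated cln2 rad14 yeast was recorded.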
# [5] = NCI Yeast Anticancer Drug Screen. Data for the bub3 strain (AID 167); conditions: S. cerevisiae bub3 mutant strain, at 50.0 µM, active compounds read high
# Outline: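 Compounds were applied to a genetically altered yeast strain carrying a cell-cycle control defect. Growth inhibition was scored against vehicle-treated controls.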
# [6] = NCI Yeast Anticancer Drug Screen. Data for the mlh1 rad18 strain (AID 175); conditions: S. cerevisiae mlh1 rad18 strain growth inhibition; at 50.0 µM; active compounds read high
# Outline: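 Test agents were incubated with a yeast strain of defined genotype (DNA damage repair defect). Inhibition of growth was derived by comparison with vehicle-exposed cultures.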
SMILES,growth inhibition [1] [%],growth inhibition [2] [%],growth inhibition [3] [%],growth inhibition [4] [%],growth inhibition [5],growth inhibition [6] [%]
CC(=O)OC1CN(c2ccc(Br)cc2)CC(OC(C)=O)CN(c2ccc(Br)cc2)C1 (stereo unspecified),6.25,9.7,-13.8,-32.9,-5.55%,-13.3
CO[C@H]1C[C@H]2CC[C@@]1(C)C2(C)C,8.85,12.6,3.7,-18.9,0.4%,-5.55
NNC(=O)c1ccc(Cl)c(Cl)c1,-1.1,-13.3,-0.9,2.85,-16.3%,-23.8
O=C(Cn1nnc(N2CCCCC2)n1)N/N=C/c1ccccc1O,-29.7,-42,-9,-10.8,-9.05%,-29.3
Cc1cc2nc3c(N)ccc(N)c3nc2cc1N,5.2,4.3,-0.65,-17.6,-29.1%,-7.7
CC1CN=C(N(C(=O)Nc2ccc(F)c(Cl)c2)c2ccccc2)S1 (stereo unspecified),-1.55,14.3,-12.3,25.4,41.3%,-29.9
CC[P+]1(c2ccccc2)[C@@H](C)CC[C@@H]1C,15.1,7.45,12.6,8.1,3.75%,37.7
Cc1ccc(SCC(=O)O)c(C)c1,27.1,17.9,18.1,14,7.65%,-13.5
Cn1cnc(N)c(N=O)c1=O,-0.1,8.65,10.1,18.7,-9.75%,6
Cc1cccc2c1CCC21OC(=O)c2c1ccc1ccccc21 (stereo unspecified),10.9,2.7,6.3,17.1,15.2%,15.1
Cn1cnc2cc3c(cc2c1=O)nc1n3CCCC1,-1.7,-2.5,-12.6,-12.4,-6.75%,-6.8
Nc1ccc(C(=O)c2ccccc2)cc1,33.2,13.9,25.4,-8.55,-1.55%,4.9
O=C(Nc1ccccc1)Sc1ccc(Cl)cc1,-12.2,-13.2,-22.5,-20.1,3.15%,2.85
C=C(C)C(=O)OCCn1c(=O)c2c(ncn2C)n(C)c1=O,-7.25,-18.8,-12.8,-3.1,-14.5%,5.55
CCOP(=O)(OCC)C(Cc1cn(S(=O)(=O)c2ccc(C)cc2)cn1)C(=O)O (stereo unspecified),-14.2,12.5,5.9,16.2,21.4%,-17.4
CC1=CC2=NCC(O)CN2C=C1 (stereo unspecified),-4.2,28.6,9.25,12.8,14.4%,2.2
CC(=O)OC1CC2C=CC1C2 (stereo unspecified),-3.55,-3.8,3.6,1.65,15.4%,-7.7
CCc1ccc(NC(=S)NC(=O)C(C)Oc2ccccc2)cc1 (stereo unspecified),39.5,21.6,54.7,15.1,78.8% (active),8.9
Cc1ccc(C)c(CNC(=O)Nc2ccccc2Cl)c1,12.4,-14.3,-22.8,6.75,5.35%,-18.2
CN(C)CC1CCc2c(n(C)c3ccccc23)C1=O (stereo unspecified),-2.55,-2.85,5.2,-51.8,-4.35%,10.6
CCC/C(=C(\C)c1ccccc1)c1ccccc1,46.1,33.6,37.7,14.1,-11.5%,33.3

SMILES,growth inhibition [1] [%],growth inhibition [2] [%],growth inhibition [3] [%],growth inhibition [4] [%],growth inhibition [5],growth inhibition [6] [%]
CCc1ccccc1NC(C)=O,-4.75,-16.4,-8.7,-5.2,0.25%,-12.7
Cc1ccccc1NC(=S)N1CCOCC1,-4.55,14.4,-10.8,-68.6,14.2%,-6.35
CCOC(=O)C1=C(N)n2c(s/c(=C/c3ccc(N(C)C)cc3)c2=O)=C(C(=O)OCC)C1c1ccc(N(C)C)cc1 (stereo unspecified),-7.3,-19.1,-9.1,-7.2,3.4%,-7.3
O=P(CCC(F)(F)C(F)(F)C(F)(F)C(F)(F)C(F)(F)C(F)(F)C(F)(F)F)(N1CC1)N1CC1,25.4,-1.9,8.15,-9.75,-1.2%,1.95
CC1CC(=O)Nc2nc(N)ncc21 (stereo unspecified),19.4,21.8,15.7,-3.8,7.75%,3.9
CC1CC([NH-])C([NH-])C(C)(C)C1.[Cl][Pt+2][Cl] (stereo unspecified),-4.35,-4.25,-9.95,-12.2,-10.8%,-49.2
CC(=O)O[C@H]1[C@@H]2[C@@H]3[C@@H](C[C@H]1C)[C@@H](C)CO[C@@]1(C)CC/C=C(/C)C[C@@H]2O[C@@H]31,-3.9,-1.75,0.15,-19.1,-12.8%,-8.95
O=C1NC(N2CCOCC2)=N/C1=C\c1ccccc1,8,11.2,-9.8,-3.65,-1.2%,-15.3
Oc1ccc(Cn2c(-c3ccc(O)cc3)nc3ccccc32)cc1,-6.95,-5,-10.1,5.05,1.4%,-13.3
CC/C(C)=N\NC(=O)CC(=O)N/N=C(/C)CC,-8.35,1.45,-7,-61.6,-4%,-17.1
CC1C(C(=O)NCC(c2ccccc2)c2ccccc2)CC2CCCCN21 (stereo unspecified),-15.5,-4.75,13.2,-9.2,11.2%,25.9
CC1CCC(C(C)C)/C(=N\O)C1 (stereo unspecified),4.8,-19.4,-11.9,-7.7,-6.4%,2.05
Nc1ccc(O)c(N=Nc2ccc(S(N)(=O)=O)cc2)c1,6,0.1,13.6,-1.1,18.1%,10.1
O=C1C(Cc2ccc(O)cc2)NC(=S)N1c1ccccc1 (stereo unspecified),0.6,-9.85,24.9,-2.75,20%,-19.8
COC(=O)C1OC1c1ccncc1 (stereo unspecified),19.1,6.15,32.3,5.3,0.1%,5.5
O=C(C1CC=CCC1C(=O)N1CCCCC1)N1CCCCC1 (stereo unspecified),11.1,-8.65,-6.2,-3.7,9.1%,-16.9
CCC1(CCC#N)CCC(N)=CC1=O (stereo unspecified),21.9,17.3,7.9,-50,-6.2%,-0.75
Nc1ncnc2c1ncn2-c1ccccc1Cl,4.6,8.35,-4.95,-1.4,0.75%,3.1
CC(C)CCCC(C)C1CCC2C(CC(=O)O)C(C3(C)CCC(O)CC3=O)CCC2(C)C1 (stereo unspecified),23.9,27.1,25.9,8.35,1.85%,33
COC1OC(COC(=O)c2ccccc2)C(SC(=O)c2ccccc2)C1OC(=O)c1ccccc1 (stereo unspecified),-21.1,-1.35,-32.5,-2,-1.4%,-12.5
